From PubChem BioAssay
The source made the active and inactive calls.

Columns and labels:
[1] = test system: Plasmodium falciparum Sir2 (PF13_0152, Sir2A); experiment: Plasmodium falciparum Sir2A binding compounds – biochemical, small-molecule microarray, 635 nm fluorescence, primary screen (AID 1098); conditions: fluorescence 635 nm, higher = more signal;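 note: score merges spot fluorescence intensity with its signal-to-noise ratio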
[2] = probe aDKK1 binding to arrayed compounds – biochemical, biotinylated probe, 635/667 nm fluorescence, primary screen (AID 1099); conditions: small-molecule microarray, higher = more signal;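 note: score merges 667nm spot fluorescence with signal to noise across triplicate slides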
[3] = probe aCHRDL2 binding to arrayed compounds – biochemical, biotinylated probe, 635/667 nm fluorescence, primary screen (AID 1100); conditions: small-molecule microarray, higher = more signal
[4] = change in splice reporter luminescence, either direction, cell-based, HEK293, spliceosome inhibition project, primary screen (AID 1101); conditions: HEK293 splicing luciferase reporter, 24 h, higher = more signal, called active from +8 up or from −8 down;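 note: HEK293 cells carrying a splicing-competent luciferase reporter gene; test concentration not given here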
[5] = target: Fibroblast growth factor 10 (Homo sapiens) (UniProt O15520); experiment: compounds binding fibroblast growth factor 10 – biochemical, small-molecule microarray, 635 nm fluorescence, primary screen (AID 1102); conditions: FGF10 binding, fluorescence 635 nm, higher = more signal
Sequence of Fibroblast growth factor 10 (Homo sapiens) (O15520 whole entry, looked up): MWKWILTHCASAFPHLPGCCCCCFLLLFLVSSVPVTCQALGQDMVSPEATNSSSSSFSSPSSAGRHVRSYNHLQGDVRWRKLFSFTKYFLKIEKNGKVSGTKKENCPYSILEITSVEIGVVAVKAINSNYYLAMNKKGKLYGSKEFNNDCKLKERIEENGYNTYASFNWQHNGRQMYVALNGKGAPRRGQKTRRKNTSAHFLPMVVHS

[6] = test system: glycogen synthase kinase-3 (GSK3A per assay name; protocol says GSK3B); experiment: compounds binding glycogen synthase kinase-3 – biochemical, small-molecule microarray, 635 nm fluorescence, GSK3A, primary screen (AID 1103); conditions: fluorescence 635 nm, higher = more signal; note: the record names both GSK3A and GSK3B
[7] = target: Epidermal growth factor receptor (Homo sapiens) (UniProt P00533); experiment: compounds binding epidermal growth factor receptor – biochemical, small-molecule microarray, 635 nm fluorescence, primary screen (AID 1104); conditions: EGFR binding, higher = more signal;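 note: score merges 667 nm emission intensity with spot signal to noise over triplicate slides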
Sequence of Epidermal growth factor receptor (Homo sapiens) (P00533 whole entry, looked up): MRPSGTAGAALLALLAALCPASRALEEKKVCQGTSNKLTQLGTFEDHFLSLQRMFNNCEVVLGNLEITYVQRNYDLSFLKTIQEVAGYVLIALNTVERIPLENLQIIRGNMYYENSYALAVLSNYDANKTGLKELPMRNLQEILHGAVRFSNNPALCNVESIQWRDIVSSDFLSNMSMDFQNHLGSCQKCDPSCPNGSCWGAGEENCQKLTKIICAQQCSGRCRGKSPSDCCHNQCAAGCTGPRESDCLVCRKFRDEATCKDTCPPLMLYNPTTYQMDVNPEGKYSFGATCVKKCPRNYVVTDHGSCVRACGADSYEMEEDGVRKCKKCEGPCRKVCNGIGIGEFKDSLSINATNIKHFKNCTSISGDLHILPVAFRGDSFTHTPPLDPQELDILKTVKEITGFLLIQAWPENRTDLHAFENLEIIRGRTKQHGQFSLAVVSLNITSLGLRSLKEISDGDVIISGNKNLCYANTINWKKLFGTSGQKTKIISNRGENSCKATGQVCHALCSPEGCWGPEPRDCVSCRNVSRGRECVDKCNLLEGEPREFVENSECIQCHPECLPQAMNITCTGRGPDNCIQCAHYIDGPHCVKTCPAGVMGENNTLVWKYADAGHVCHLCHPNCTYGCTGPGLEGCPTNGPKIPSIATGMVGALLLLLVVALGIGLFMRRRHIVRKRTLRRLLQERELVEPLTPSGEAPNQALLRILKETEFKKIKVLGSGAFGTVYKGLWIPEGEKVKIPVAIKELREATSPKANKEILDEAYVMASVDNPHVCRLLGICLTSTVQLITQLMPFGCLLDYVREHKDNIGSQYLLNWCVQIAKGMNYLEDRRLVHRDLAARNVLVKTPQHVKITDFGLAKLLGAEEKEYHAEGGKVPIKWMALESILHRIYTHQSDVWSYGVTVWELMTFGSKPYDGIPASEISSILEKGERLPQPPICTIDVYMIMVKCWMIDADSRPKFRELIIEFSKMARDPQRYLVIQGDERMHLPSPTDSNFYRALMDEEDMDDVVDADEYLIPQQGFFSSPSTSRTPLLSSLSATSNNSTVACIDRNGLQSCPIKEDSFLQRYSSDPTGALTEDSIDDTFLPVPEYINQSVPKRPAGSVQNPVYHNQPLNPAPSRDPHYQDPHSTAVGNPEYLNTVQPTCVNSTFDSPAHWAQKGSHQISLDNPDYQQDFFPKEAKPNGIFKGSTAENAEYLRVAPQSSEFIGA

[8] = target: Follistatin-related protein 3 (Homo sapiens) (UniProt O95633); experiment: compounds binding follistatin-related protein 3 – biochemical, small-molecule microarray, 635 nm fluorescence, primary screen (AID 1105); conditions: FSTL3 binding, higher = more signal;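 note: score merges emission near 667 nm and signal to noise per printed spot across three slides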
Sequence of Follistatin-related protein 3 (Homo sapiens) (O95633 whole entry, looked up): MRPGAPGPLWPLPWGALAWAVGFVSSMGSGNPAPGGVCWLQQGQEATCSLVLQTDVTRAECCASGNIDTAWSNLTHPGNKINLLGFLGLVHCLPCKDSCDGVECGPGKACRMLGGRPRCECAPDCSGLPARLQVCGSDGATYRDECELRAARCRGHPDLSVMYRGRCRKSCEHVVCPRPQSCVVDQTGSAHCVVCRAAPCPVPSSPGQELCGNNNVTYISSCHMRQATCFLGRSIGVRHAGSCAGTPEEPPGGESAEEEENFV

[9] = target: Dickkopf-related protein 1 (Homo sapiens) (UniProt O94907); experiment: small molecules binding DKK1 protein – biochemical, small-molecule microarray, 635 nm fluorescence scan, primary screen (AID 1106); conditions: higher = more signal;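 note: score merges emission near 667 nm with signal to noise over three replicate slides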
Sequence of Dickkopf-related protein 1 (Homo sapiens) (O94907 whole entry, looked up): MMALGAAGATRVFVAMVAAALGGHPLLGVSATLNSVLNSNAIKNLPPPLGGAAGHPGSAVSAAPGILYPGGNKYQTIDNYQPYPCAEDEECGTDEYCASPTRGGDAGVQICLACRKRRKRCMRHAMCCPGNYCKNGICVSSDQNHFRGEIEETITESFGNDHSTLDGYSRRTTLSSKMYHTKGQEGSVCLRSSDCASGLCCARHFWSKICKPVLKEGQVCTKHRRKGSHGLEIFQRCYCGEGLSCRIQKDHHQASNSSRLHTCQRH

[10] = test system: Inhibin beta A chain (activin A); experiment: small molecules binding activin A – biochemical, small-molecule microarray, 635 nm fluorescence scan, primary screen (AID 1107); conditions: INHBA, higher = more signal;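 note: mouse activin A protein probed at 4.33 µg/mL on printed slides; score merges bound-protein fluorescence near 667 nm with spot signal-to-noise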
[11] = test system: Human papillomavirus type 1a protein E7 (residues 44-93); experiment: small molecules binding HPV E7 44-93 – biochemical, small-molecule microarray, residues 44-93, 635 nm fluorescence, primary screen (AID 1108); conditions: fluorescence 635 nm, higher = more signal;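 note: E7 fragment applied at 1 µg/mL in TBST for 1 h at 4 C; score combines spot fluorescence with its signal to noise ratio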
[12] = hepatitis C replication reporter changes, two-sided – Huh7 cells, luciferase reporter, HCV replication inhibitor project, primary screen (AID 1109); conditions: Huh7 HCV replicon luciferase reporter, 48 h; higher = more signal;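 note: huh7 hepatoma cells harbouring a luciferase neomycin HCV replicon reporter; luciferase luminescence as measure of HCV replicon replication; test concentration not given here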
[13] = target: Left-right determination factor 2 (Homo sapiens) (UniProt O00292); experiment: small molecules binding LEFTY2 protein – biochemical, small-molecule microarray, 635 nm fluorescence scan, primary screen (AID 1110); conditions: higher = more signal
Sequence of Left-right determination factor 2 (Homo sapiens) (O00292 whole entry, looked up): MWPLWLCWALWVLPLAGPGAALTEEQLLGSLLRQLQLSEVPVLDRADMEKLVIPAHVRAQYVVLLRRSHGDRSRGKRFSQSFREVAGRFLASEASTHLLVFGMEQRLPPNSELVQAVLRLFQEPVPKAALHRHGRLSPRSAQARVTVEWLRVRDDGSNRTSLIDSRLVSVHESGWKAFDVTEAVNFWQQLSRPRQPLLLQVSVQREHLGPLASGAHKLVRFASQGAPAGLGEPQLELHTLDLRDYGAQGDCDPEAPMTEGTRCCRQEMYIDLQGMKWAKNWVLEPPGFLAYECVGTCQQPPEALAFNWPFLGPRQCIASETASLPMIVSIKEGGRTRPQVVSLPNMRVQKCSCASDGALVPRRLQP

[14] = target: Calmodulin-1 (Homo sapiens) (UniProt P0DP23); experiment: small molecules binding calmodulin-1 with EGTA – biochemical, small-molecule microarray, Cy5-labelled CALM1, profiling panel (AID 1111); conditions: Cy5-CALM1 binding fluorescence, higher = more signal;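 note: labelled calmodulin applied in Tris saline Tween buffer holding calcium plus EGTA and DTT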
[15] = target: Calmodulin-1 (Homo sapiens) (UniProt P0DP23); experiment: small molecules binding Ca-loaded calmodulin-1 – biochemical, small-molecule microarray, Cy5-labelled CALM1, plus calcium, artefact control for SMM control-protein annotation, profiling panel (AID 1112); conditions: Cy5-CALM1 binding fluorescence, higher = more signal;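 note: score merges spot fluorescence with signal to noise from triplicate slides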
[16] = probe aWnt5a binding to arrayed compounds – biochemical, biotinylated probe, 635/667 nm fluorescence, primary screen (AID 1113); conditions: small-molecule microarray, higher = more signal;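 note: score merges 667 nm fluorescence intensity with signal-to-noise per printed feature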
[17] = probe aShh binding to arrayed compounds – biochemical, biotinylated probe, 635/667 nm fluorescence, primary screen (AID 1114); conditions: small-molecule microarray, higher = more signal;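 note: probe is biotin-labelled aShh protein from a stem cell growth factor screen; measures binding of labelled protein to compounds printed on the slide; score merges feature fluorescence at 667 nm with signal-to-noise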
[18] = probe aNog binding to arrayed compounds – biochemical, biotinylated probe, 635/667 nm fluorescence, primary screen (AID 1115); conditions: small-molecule microarray, higher = more signal;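 note: probe is biotinylated aNog protein used at 0.15 µg/mL for 1 h at 4 C; z-score combines 667 nm fluorescence of each spot with its signal to noise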
[19] = target: Torsin-1A-interacting protein 1 (Homo sapiens) (UniProt Q5JTV8); experiment: compound microarray binding of lysate hLAP1 – cell lysate, small-molecule microarray, COS7 lysate, 635/667 nm fluorescence, primary screen (AID 1116); conditions: 635 nm fluorescence, higher = more signal
Sequence of Torsin-1A-interacting protein 1 (Homo sapiens) (Q5JTV8 whole entry, looked up): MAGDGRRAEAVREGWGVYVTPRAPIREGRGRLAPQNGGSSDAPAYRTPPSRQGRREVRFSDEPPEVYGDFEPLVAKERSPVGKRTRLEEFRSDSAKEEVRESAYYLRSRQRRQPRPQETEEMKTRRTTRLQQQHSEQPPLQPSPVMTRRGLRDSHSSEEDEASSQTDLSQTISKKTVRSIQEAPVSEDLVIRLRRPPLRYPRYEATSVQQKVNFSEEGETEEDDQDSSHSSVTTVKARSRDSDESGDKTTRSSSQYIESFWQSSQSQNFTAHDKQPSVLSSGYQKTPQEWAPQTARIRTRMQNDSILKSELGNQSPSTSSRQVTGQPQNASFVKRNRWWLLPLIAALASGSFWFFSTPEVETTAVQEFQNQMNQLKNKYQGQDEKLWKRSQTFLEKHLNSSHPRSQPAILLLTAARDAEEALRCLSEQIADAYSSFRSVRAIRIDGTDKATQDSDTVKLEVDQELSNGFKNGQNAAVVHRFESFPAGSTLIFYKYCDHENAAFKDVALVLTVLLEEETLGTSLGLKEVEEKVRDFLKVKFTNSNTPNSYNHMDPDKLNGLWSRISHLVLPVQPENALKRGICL

[20] = target: Alpha-bungarotoxin (Bungarus multicinctus) (UniProt P60615); experiment: compounds binding labelled alpha-BTX control protein – biochemical, small-molecule microarray, Alexa647 label, 635/667 nm fluorescence, artefact control for SMM control protein annotation, profiling panel (AID 1117); conditions: alpha-BTX-A647 binding fluorescence, higher = more signal
Sequence of Alpha-bungarotoxin (Bungarus multicinctus) (P60615 whole entry, looked up): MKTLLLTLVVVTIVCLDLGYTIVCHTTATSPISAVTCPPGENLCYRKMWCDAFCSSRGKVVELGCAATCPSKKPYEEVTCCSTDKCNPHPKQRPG

SMILES	composite z-score [1]	composite z-score [2]	composite z-score [3]	z-score [4]	composite z-score [5]	composite z-score [6]	composite z-score [7]	composite z-score [8]	composite z-score [9]	composite z-score [10]	composite z-score [11]	z-score [12]	composite z-score [13]	composite z-score [14]	composite z-score [15]	composite z-score [16]	composite z-score [17]	composite z-score [18]	composite z-score [19]	composite z-score [20]
C[C@@H]1NC(=O)[C@H](Cc2ccccc2)NC(=O)[C@@]23C(=O)N[C@@H](Cc4ccccc4)C2[C@H](C)[C@@]2(C)O[C@H]2C3/C=C/C/C=C\CNC1=O (stereo not given in full)	1.04	-0.277	-0.533	-0.212 (inactive)	-0.356	-1.48	-0.202	-0.0037	0.515	0.944	-2.69	-1.06	-0.122	-0.472	-1.06	-0.124	-0.0474	-0.238	0.0403	-0.576
C[C@@H]1CC[C@H]2C(=O)N3[C@@H](CC[C@@H](C)[C@@H]3c3cccc(N4CCOCC4)c3)C(=O)N2[C@H]1c1cccc(N2CCOCC2)c1	1.15	0.335	0.189	-0.188 (inactive)	0.37	0.513	0.224	1.12	1.82	0.866	0.384	0.27	0.676	-0.413	-0.403	-0.0478	0.51	-0.459	0.653	1.03
COC(=O)C1=CC(c2ccc(CO)cc2)=CC(C2CC2)N(Cc2sc3ccccc3c2Cl)C=C1C(=O)OC (stereo not given)	1.55	1.02	0.978	-1.16 (inactive)	0.855	1.3	0.242	1.19	0.304	0.715	1.29	-1.27	0.204	2.45	0.975	0.0017	0.246	1.38	2.42	2.75
CCCC[C@H]1OB(O)C[C@H]2C1=C(COC)C[C@H]1C(=O)N(Cc3ccccc3)C(=O)[C@H]12	-0.0105	0.0752	-0.0346	-1.27 (inactive)	0.78	0.261	0.013	1.1	0.0988	0.223	-0.0721	0.202	0.313	0.188	-0.0421	-0.0327	-0.0904	0.0649	0.25	0.526
CCCNC(=O)[C@@H]1c2ccccc2C(=O)N(C2CCCCC2)[C@H]1c1ccc(CO)cc1	0.941	0.331	0.533	-0.618 (inactive)	0.965	1.3	0.432	0.958	0.315	0.397	1.44	-1.32	0.454	0.674	-0.616	-0.131	0.131	-0.278	0.65	0.765
CCOC(=O)C[C@H]1[C@H](OC(=O)c2cc3ccccc3oc2=O)[C@@H](NC(=O)C2CCCCC2)c2cc(OCCCO)ccc2N1C(=O)c1ccc2ccccc2n1	0.631	-0.245	-0.273	-0.34 (inactive)	0.68	0.413	0.258	1.08	0.493	0.304	1.03	-0.26	0.4	0.242	-0.137	-0.0721	0.225	-0.188	0.767	0.131
